Screening data as filed in PubChem.
PfHsp90 set2: growth inhibition of yeast expressing Plasmodium Hsp90; S. cerevisiae expressing PfHsp90, BacTiter-Glo ATP, 48 h; yeast lacking PDR1 and PDR3 efflux regulators; inhibition, % at 9.4 µM; hit rate 0.32% among 310,000;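 active means every replicate shows inhibition above about 80%, whatever the replicate mean, limit read from the data; inconclusive means mean inhibition reaches the set limit but some replicate falls short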;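 further: 0% = DMSO neutral controls and 100% = 20 µM radicicol positive controls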
TIM10 inh: growth inhibitors of TIM10 yeast strain. AID 463195. hit rate 1.4% among 330,000. inhibition, % at 10 µM. S. cerevisiae TIM10 strain growth, BacTiter-Glo luminescence, 24 h;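 active means inhibition of 40% or more at the single tested concentration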;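 further: wild-type TIM10 isogenic control strain grown at permissive 25 °C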
tim10-1 inh: tim10-1 yeast growth inhibition; S. cerevisiae tim10-1 ts strain growth, BacTiter-Glo, 24 h; inhibition, % at 20 µM; hit rate 2.2% among 330,000; AID 463190;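 active means inhibition of at least 40%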;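 further: mutant grown at 25 °C; 0% = DMSO wells with yeast and 100% = wells holding no yeast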
NALP3 yeast inh: NALP3 inhibition in yeast; hit rate 0.39% among 330,000; AID 2825; inhibition, % at 10 µM; Yeast reconstituted NLRP3/ASC/caspase-1, beta-gal luminescence, 24 h;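 active means inhibition of 50% or more; inactive means inhibition below 50%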;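 further: plate controls were induced DMSO wells for no effect and uninduced yeast grown without galactose for full effect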
SKKanGAS inh: blocks kanamycin growth of S. pyogenes SKKanGAS strain. BacTiter-Glo, 6 h. inhibition, % at 7.5 µM. hit rate 1.3% among 300,000;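 active means mean replicate score, as percent of positive control median, at least 50; inconclusive means mean below 50 but one replicate at or above 50; inactive means mean and every replicate below 50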;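 further: strain carries kanamycin resistance gene driven by streptokinase promoter and grows in 40 µg/ml kanamycin; loss of luminescence reflects streptokinase promoter inhibition or plain growth inhibition; 0% = median of DMSO wells and 100% = positive control at its reference dose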
tim23-1 inh: tim23-1 yeast growth inhibition; inhibition, % at 20 µM; S. cerevisiae tim23-1 growth, BacTiter-Glo luminescence, 24 h; AID 463212; hit rate 1.3% among 330,000;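 active means growth inhibition of the mutant yeast at or above 50%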;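 further: temperature-sensitive mutant grown at 25 °C; plate controls were DMSO-treated mutant yeast for no effect and medium wells lacking yeast for full effect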
An asterisk follows results filed as active. The list is not random: actives were taken first. Their share in the collection is about 4.6%.

Results for C=CCn1c(C)cc(C(=O)COC(=O)c2ccc3c(c2)NC(=O)CS3)c1C ?
PfHsp90 set2: -9; TIM10 inh: 13; tim10-1 inh: 23; NALP3 yeast inh: -7; SKKanGAS inh: -12; tim23-1 inh: 29

How did COc1ccc(S(=O)(=O)N2CCN(C(=O)CCc3c[nH]c4ccccc34)CC2)cc1 do in these assays?
PfHsp90 set2: -35; TIM10 inh: 4; tim10-1 inh: 15; NALP3 yeast inh: 9; tim23-1 inh: 17

How did CC(C)c1ccc(N(CCc2ccccn2)C(=O)C(C)(C)C)cc1 do in these assays?
PfHsp90 set2: 1; TIM10 inh: 27; tim10-1 inh: 19; NALP3 yeast inh: 10; SKKanGAS inh: 4; tim23-1 inh: 24

What do the screens show for `O=[N+]([O-])c1ccc(O)c(C2CCCCC2)c1`?
PfHsp90 set2: 108*

Results for Cc1cccc(C(=O)NC(=S)NNC(=O)COc2ccc(Cl)cc2)c1 ?
PfHsp90 set2: 1; TIM10 inh: 0; tim10-1 inh: 10; NALP3 yeast inh: 24; SKKanGAS inh: 62*; tim23-1 inh: -9

Results for CCOC(=O)c1ccc(/C=C2/C=C(c3ccccc3)N(c3ccc(Cl)c(C(=O)O)c3)C2=O)cc1 ?
PfHsp90 set2: -9; TIM10 inh: 6; tim10-1 inh: 32; NALP3 yeast inh: 8; SKKanGAS inh: -6; tim23-1 inh: 31

Results for c1ccc(-c2noc(-c3ccccc3-c3ccccc3)n2)cc1 ?
PfHsp90 set2: 19; TIM10 inh: 37; tim10-1 inh: 33; NALP3 yeast inh: 4; SKKanGAS inh: 75*; tim23-1 inh: 17

Results for CC(C)[C@H](NC(=O)N1CC(=O)Nc2ccccc21)C(=O)N[C@@H](Cc1ccccc1)C(=O)O ?
PfHsp90 set2: 11; TIM10 inh: 1; tim10-1 inh: 1; NALP3 yeast inh: 11; SKKanGAS inh: 94*; tim23-1 inh: 10

What do the screens show for `Cc1nn(-c2nc3ccccc3[nH]2)c(=O)c2ccccc12`?
PfHsp90 set2: 90*; SKKanGAS inh: inconclusive

What do the screens show for `N#CC1=C(SCC(=O)Nc2ccc(C(=O)O)cc2)NC(=O)CC1c1ccco1` (centres undefined)?
PfHsp90 set2: 20; TIM10 inh: -11; tim10-1 inh: -10; NALP3 yeast inh: 0; SKKanGAS inh: -7; tim23-1 inh: 2

Results for O=C(CN1CCN(S(=O)(=O)c2ccc(Cl)cc2)CC1)Nc1ccc2c(c1)OCO2 ?
PfHsp90 set2: -19; TIM10 inh: -6; tim10-1 inh: 34; NALP3 yeast inh: 10; SKKanGAS inh: 4; tim23-1 inh: 32

What do the screens show for `O=C(CCN1C(=O)/C(=C/c2cccs2)SC1=S)NC1=NCCS1`?
PfHsp90 set2: 106*

What do the screens show for `CC(C)(C)Nc1nc(NN)nc(NC(C)(C)C)n1`?
PfHsp90 set2: -6; TIM10 inh: 21; tim10-1 inh: 23; NALP3 yeast inh: 4; SKKanGAS inh: 87*; tim23-1 inh: 25

How did Cc1ccccc1OCC(=O)Nc1ccccc1N1CCC(C)CC1 do in these assays?
PfHsp90 set2: 16; TIM10 inh: -20; tim10-1 inh: -7; NALP3 yeast inh: 12; SKKanGAS inh: 82*; tim23-1 inh: 8

Results for O=C(c1ccc(CS(=O)(=O)Cc2ccccc2)cc1)N1CCCCC1 ?
PfHsp90 set2: -3; TIM10 inh: -7; tim10-1 inh: -15; NALP3 yeast inh: 7; SKKanGAS inh: -1; tim23-1 inh: 6

Results for CC(=O)NC1(c2ccccc2)CCN(c2cc(C)nc(-c3ccccc3)n2)CC1 ?
TIM10 inh: -6; tim10-1 inh: 11; NALP3 yeast inh: 1; SKKanGAS inh: -1; tim23-1 inh: 14

What do the screens show for `CC(C)(C)C(O)C(Cc1ccccc1Cl)n1cncn1` (centres undefined)?
PfHsp90 set2: 92*; TIM10 inh: -66; tim10-1 inh: -43; NALP3 yeast inh: 13; SKKanGAS inh: -1; tim23-1 inh: -81

How did Cc1ccccc1NC1=NC(=S)N(c2ccccc2)C12CCOC(C)(C)C2 (centres undefined) do in these assays?
PfHsp90 set2: -11; TIM10 inh: 37; tim10-1 inh: 37; NALP3 yeast inh: 3; SKKanGAS inh: 7; tim23-1 inh: 30

What do the screens show for `COCCOC(=O)c1c(NC(=O)COC(=O)c2ccc(C)o2)sc(C(N)=O)c1C`?
TIM10 inh: 4; tim10-1 inh: 7; NALP3 yeast inh: 22; tim23-1 inh: 13

Results for C/C(=N\N=C(/N)SC1CC(=O)N(c2ccc(Br)cc2)C1=O)c1cccs1 (centres undefined) ?
PfHsp90 set2: -22; TIM10 inh: 20; tim10-1 inh: 16; NALP3 yeast inh: 18; SKKanGAS inh: 98*; tim23-1 inh: 42

What do the screens show for `CCCCOc1ccc(C2CCC(C(C)=O)C(C)C2)cc1` (centres undefined)?
PfHsp90 set2: -17; TIM10 inh: 0; tim10-1 inh: 20; NALP3 yeast inh: 17; SKKanGAS inh: 4; tim23-1 inh: 11

How did O=C(CN(C(=O)c1csnn1)c1cccc(Cl)c1)NCCc1ccccc1 do in these assays?
PfHsp90 set2: -19; TIM10 inh: -12; tim10-1 inh: 2; NALP3 yeast inh: 21; SKKanGAS inh: -9; tim23-1 inh: 12

How did CC(=O)Oc1ccc(C(=O)Nc2ccc(C3(C#N)CCCC3)cc2)cc1 do in these assays?
PfHsp90 set2: 12; TIM10 inh: 4; tim10-1 inh: 24; NALP3 yeast inh: 6; SKKanGAS inh: 12; tim23-1 inh: 22

How did C=CCn1c(C)cc(C(=O)CSc2nnc(NCc3ccccc3)s2)c1C do in these assays?
PfHsp90 set2: 111*

What do the screens show for `Clc1cccc(Cl)c1CSc1nnc(/C=C/c2ccccc2)o1`?
PfHsp90 set2: -6; TIM10 inh: -22; tim10-1 inh: 2; NALP3 yeast inh: 22; SKKanGAS inh: 54*; tim23-1 inh: 2

How did COc1ccc(CNC(=O)CN(C2CCCCC2)S(C)(=O)=O)cc1 do in these assays?
PfHsp90 set2: -7; TIM10 inh: 7; tim10-1 inh: 14; NALP3 yeast inh: 20; SKKanGAS inh: 11; tim23-1 inh: 6

What do the screens show for `Cc1ccc(CNC(=O)c2ccc3c(=O)[nH]c4c(C(=O)NCC5CCCO5)sc(=S)n4c3c2)cc1` (centres undefined)?
PfHsp90 set2: -6; TIM10 inh: -4; tim10-1 inh: 27; NALP3 yeast inh: 8; SKKanGAS inh: 56*; tim23-1 inh: 10

What do the screens show for `c1ccc(-c2cn(-c3ccccc3)c3ncnc(N4CCCCC4)c23)cc1`?
PfHsp90 set2: 5; TIM10 inh: 27; tim10-1 inh: 27; NALP3 yeast inh: 5; SKKanGAS inh: 67*; tim23-1 inh: 31

How did COc1cccc2sc(Nc3nnc(-c4ccc(F)cc4)o3)nc12 do in these assays?
PfHsp90 set2: -59; TIM10 inh: 12; tim10-1 inh: -26; NALP3 yeast inh: 19; SKKanGAS inh: 88*; tim23-1 inh: 32
